Bioassay records (PubChem BioAssay)
RPL19A-GFP yeast – alters RPL19A-GFP fluorescence in TOR pathway yeast screen | percent response vs DMSO, % at 10 µM | 0.3% of 330,000 active | S. cerevisiae RPL19A-GFP strain, flow cytometry, 3 h; active compounds read low | AID 2025;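 active = percent response vs DMSO below 50%; inconclusive = fewer than 70 events counted for the yeast strain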;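 also: median channel GFP fluorescence of the barcoded RPL19A-GFP strain; ratio of sample median GFP to plate DMSO average so 100% = DMSO; lower means less RPL19A-GFP as with rapamycin TOR inhibition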
LAP4 TOR yeast – modulators of TOR pathway LAP4-GFP in S. cerevisiae. 0.34% of 320,000 active. S. cerevisiae LAP4-GFP multiplex, flow cytometry GFP, 3 h; median GFP as percent of DMSO wells. GFP response vs DMSO, % at 10 µM;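 active = GFP response vs DMSO above a set limit, about the screen mean plus 3 SD, cut at about 150% in these data; inconclusive = under 70 cell events counted for the yeast strain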
MEP2 TOR yeast – alters MEP2-GFP fluorescence in TOR pathway yeast screen | AID 2016 | S. cerevisiae MEP2-GFP strain, flow cytometry GFP, 3 h; 100% = DMSO control level | GFP response vs DMSO, % at 10 µM | 0.51% of 330,000 active;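 active = GFP response versus DMSO above a set limit, roughly screen mean plus 3 SD, cut at about 180% in these data; inconclusive = fewer than 70 cells counted for a yeast strain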;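 also: median GFP fluorescence of the barcode-gated MEP2-GFP cells per well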
Myeloid diff MLP – promotes myeloid progenitor differentiation | calls only at 10 µM | 1% of 360,000 active | ER-HoxA9 myeloid progenitors, lysozyme-GFP differentiation, flow cytometry;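 active = normalized GFP-positive differentiation at or above the plate's own cutoff, the solvent-only control mean plus 3 SD; inconclusive = no clear call, values can overlap the other calls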;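 also: cells exposed to compound for four days before flow analysis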
CIT2-GFP yeast – modulators of TOR pathway CIT2-GFP in S. cerevisiae; S. cerevisiae CIT2-GFP strain, flow cytometry, 3 h; 100 means same as DMSO wells; GFP response vs DMSO, % at 10 µM; 0.065% of 320,000 active; AID 2029;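 active = GFP response relative to DMSO above a set limit, near the screen mean plus 3 SD, cut at about 150% in these data; inconclusive = Fewer than 70 cells measured for a yeast strain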;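 also: ratio of well median GFP fluorescence to mean of DMSO wells on the plate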
AGP1 TOR yeast – yeast TOR pathway AGP1-GFP modulation; S. cerevisiae AGP1-GFP multiplex flow cytometry, 3 h; GFP as percent of DMSO wells; GFP response vs DMSO, % at 10 µM; 0.02% of 320,000 active; AID 2066;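 active = GFP response relative to DMSO above a set limit, near screen average plus 3 SD, cut at about 150% in these data; inconclusive = fewer than 70 cells counted for the yeast strain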;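 also: median GFP channel fluorescence of the gated AGP1 strain per well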
Myeloid diff CP1 – myeloid differentiation induction | shares compounds with Myeloid diff MLP | ER-HoxA9 myeloid progenitors, GFP/Mac1 double-positive flow | calls only | 2% of 2,300 active | AID 651706;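 active = share of green or green-and-red cells above 9 and 9% in run 1 or 4 and 3% in run 2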
GFP autofluor – flagged as fluorescent in myeloid differentiation counter-screen. shares compounds with Myeloid diff MLP. ER-HoxA9 myeloid progenitors, no estrogen, GFP autofluorescence flow cytometry; vehicle wells 0%, positive control 100%. fluorescence response, % (concentration not given with the values). 7.4% of 2,300 active;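 active = over 5% cells positive for green fluorescent reporter, or over 2% positive for both it and APC stain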;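 also: range taken on the double positive population between DMSO and positive control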
* = called active by the depositor; i = inactive; ? = inconclusive; . = no result given; + = active, no number. Most compounds without a hit are left out; they make up all but 1.8% or so of the library.

SMILES | RPL19A-GFP yeast | LAP4 TOR yeast | MEP2 TOR yeast | Myeloid diff MLP | CIT2-GFP yeast | AGP1 TOR yeast | Myeloid diff CP1 | GFP autofluor
Cc1ccc(Oc2nc3ccccn3c(=O)c2/C=C(\C#N)C(=O)NC2CCS(=O)(=O)C2)c(C)c1 (stereo unspecified) | 99.7 | 87.6 | 103.7 | i | 101.7 | 96.4 | . | .
N#C/C(=C\c1ccc(-c2ccc([N+](=O)[O-])cc2)o1)C(=O)Nc1nc(-c2cccs2)cs1 | 95.3 | 105.8 | 101.8 | + | 101.9 | 106.4 | i | 0.0
CC(=O)c1c(NC(=O)c2ccccc2)[nH]c(-c2ccccc2)nc1=S | 97.2 | 97.1 | 85.5 | + | 80.8 | 86.9 | i | 4.9*
Cc1ccc(S(=O)(=O)c2c(N)n(Cc3ccco3)c3nc4ccccc4nc23)cc1 | 76.2 | 98.4 | 119.9 | i | 102.1 | 46.9 | . | .
O=C(NCCc1ccccc1)C1CCCN(C(=O)NC2CCCCC2)C1 (stereo unspecified) | 100.0 | 101.1 | 102.5 | i | 99.5 | 102.3 | . | .
Cc1cccc(NC(=O)c2nc[nH]c2C(=O)N[C@@H](CC(C)C)C(=O)OC(C)(C)C)c1 | 95.5 | 105.5 | 91.3 | i | 85.9 | 86.4 | . | .
C=CCNC(=O)c1ccc(N(Cc2ccccc2)S(C)(=O)=O)cc1 | 100.7 | 103.5 | 98.8 | i | 99.5 | 99.9 | . | .
COc1cccc(-c2ccc(NC(=O)C3CCCN(Cc4cccc(C)n4)C3)cc2)c1 (stereo unspecified) | . | . | . | i | . | . | i | 0.0
CCCn1cc(S(=O)(=O)c2ccccc2)c(=O)c2cc(OCC)ccc21 | 97.5 | 107.4 | 96.9 | ? | 95.9 | 98.3 | . | .
CCN1CCN(c2ccc(S(=O)(=O)N3CCCCC3)cc2NC(=O)/C=C/c2ccc(F)cc2)CC1 | 94.2 | 96.0 | 97.2 | i | 98.4 | 100.9 | . | .
Cc1nc2sc(C(N)=O)c(N)c2c(C)c1CC(=O)c1ccccc1 | 95.5 | 93.6 | 106.7 | i | 95.8 | 98.0 | . | .
O=C(CSc1nnnn1-c1ccc(F)cc1)Nc1ccc(N2CCOCC2)c(Cl)c1 | 97.5 | 112.7 | 103.4 | + | 96.7 | 97.5 | i | 0.0
CCOC(=O)c1cc2c(c(-c3ccccc3)n1)[C@@H](CCO)N(S(=O)(=O)C(C)(C)C)C2 | . | . | . | i | . | . | i | 0.6
CC1CCN(S(=O)(=O)c2ccc3c4c2CC(=O)N4CC(C)S3)CC1 (stereo unspecified) | 95.5 | 98.0 | 100.4 | i | 101.2 | 89.0 | . | .
CCCCCCn1c(=O)n2n(c1=O)C[C@]1(OC(=O)NCc3ccccc3F)CN(S(=O)(=O)c3ccc(C)cc3)C[C@]1(O)C2 | . | . | . | i | . | . | . | .
COc1cc2[nH]c(=O)n(CCCC(=O)N3CC=C(c4ccccc4)CC3)c(=O)c2cc1OC | 101.2 | 99.5 | 101.4 | + | 104.1 | 106.8 | i | 0.0
CCc1ccc(-c2cc(C(=O)N/N=C/c3c[nH]c4ccccc34)[nH]n2)cc1 | 96.2 | 96.9 | 126.8 | i | 103.6 | 92.5 | i | 2.1
O=C(NCCc1ccccc1)C1CCCN1C(=O)Nc1ccc(F)cc1 (stereo unspecified) | 100.2 | 102.3 | 111.3 | + | 102.1 | 104.2 | i | 0.4
Cc1ccc(OCCn2c(C)nc3ccccc32)cc1 | 108.3 | 108.1 | 117.6 | i | 108.0 | 107.1 | i | 0.3
COc1ccc(Cc2n[nH]c(=O)c3ccccc23)cc1OC | 100.7 | 106.3 | 102.9 | i | 99.0 | 104.5 | i | 0.0
CN1CCN(c2ccc(-c3cc(NC=O)c4ncc(-c5ccc(F)c(Cl)c5)n4c3)cc2)CC1 | . | . | . | + | . | . | i | 0.8
COCCCNC(=O)c1c(N)n(-c2ccccc2)c2nc3ccccc3nc12 | 93.1 | . | 105.6 | i | . | . | . | .
CCCOc1ccc(N2C(=O)CC(S/C(N)=N/N=C(\C)c3cccs3)C2=O)cc1 (stereo unspecified) | 96.6 | 86.4 | 94.7 | i | 88.6 | 93.6 | i | 0.0
CC(C)CC(c1nnnn1C1CCCC1)N1CCN(C(=O)c2ccco2)CC1 (stereo unspecified) | 101.1 | 97.3 | 93.9 | + | 95.4 | 95.7 | i | 0.4
Cc1cc(C)c(S(=O)(=O)NNC(=O)C2CCN(Cc3ccccc3)CC2)c(C)c1 | 95.7 | 106.5 | 95.1 | i | 97.5 | . | i | 87.2*
SMILES | RPL19A-GFP yeast | LAP4 TOR yeast | MEP2 TOR yeast | Myeloid diff MLP | CIT2-GFP yeast | AGP1 TOR yeast | Myeloid diff CP1 | GFP autofluor
CCCCCCC[C@@H](C/C=C/CCC(=O)N(C)C/C(=C/Cl)C/C(=C\C(=O)N1C[C@H](O)CC1=O)OC)OC | 100.0 | 98.7 | 100.9 | i | 104.1 | 102.3 | i | 4.6
CC1CCN(c2nc(CN3CCCCC3)nc3scc(-c4ccccc4)c23)CC1 | 98.3 | 86.9 | 98.5 | i | 93.4 | 92.7 | i | 0.4
O=C(c1cc2nc(-c3ccccc3)cc(C(F)(F)F)n2n1)N1CCOCC1 | 92.7 | 103.6 | 97.2 | i | 95.0 | 92.5 | . | .
CN1C2CCC1/C(=C\c1ccccc1F)C(=O)/C2=C/c1ccccc1F | 98.5 | 94.5 | 105.2 | i | 101.6 | 99.0 | i | 0.5
O=C(OCc1ccccc1)N1CCOCCOCCN(C(=O)OCc2ccccc2)CCOCCOCC1 | 99.4 | 101.7 | 104.0 | + | 94.1 | 95.2 | i | 0.0
Cc1ccc(C(=O)CCC(=O)OCC(=O)Nc2ccccc2SCC#N)cc1 | 92.8 | 95.3 | 95.8 | + | 90.3 | 98.9 | i | 88.7*
Cn1nnnc1Sc1c(Cl)cccc1[N+](=O)[O-] | 99.6 | 90.5 | 101.0 | i | 100.2 | 98.1 | . | .
COc1ccc(NS(=O)(=O)c2ccc3oc(SC4CCOC4=O)nc3c2)cc1 (stereo unspecified) | 103.2 | 78.9 | 99.6 | i | 68.7 | 93.8 | i | 0.3
COc1ccc(OC)c(NC(=O)NNC(=O)COc2ccc(F)cc2F)c1 | 108.7 | 67.8 | 99.5 | i | 89.0 | 88.0 | . | .
Cc1sc2nc(COC(=O)c3ccc(N4CCCC(C)C4)c([N+](=O)[O-])c3)[nH]c(=O)c2c1C (stereo unspecified) | 103.8 | 90.3 | 97.2 | i | 91.1 | 91.9 | . | .
Cc1nnc(-c2cccc(Br)c2)c2cn(-c3ccc(Br)cc3)nc12 | 98.7 | 114.6 | 108.1 | i | 97.7 | 99.6 | . | .
O=C(Nc1ccccn1)c1ccc2nc(-c3ccccc3)c(-c3ccccc3)nc2c1 | 94.0 | 100.3 | 95.6 | . | 98.7 | 97.2 | . | .
O=C(N/N=C/c1ccncc1)c1cc([N+](=O)[O-])cc([N+](=O)[O-])c1O | 89.6 | 85.8 | 91.1 | i | 98.3 | 92.8 | i | 0.3
OC1(c2ccccc2F)CCN(Cc2nnnn2Cc2ccc(F)cc2)CC1 | 92.3 | 92.1 | 95.8 | + | 94.1 | 94.6 | i | 0.0
Cn1nccc1C(=O)Nc1sc2c(c1C(N)=O)CCCC2 | 100.9 | 101.6 | 104.0 | i | 100.5 | 87.9 | i | 0.0
COc1ccc(C2/C(=C(/O)c3ccc4c(c3)CC(C)O4)C(=O)C(=O)N2CCCn2ccnc2)cc1OC (stereo unspecified) | . | . | . | i | . | . | . | .
O=C(CNCc1cccc2ccccc12)Nc1ccccc1[N+](=O)[O-] | 95.3 | 98.2 | 95.7 | i | 93.9 | 97.9 | . | .
CCOC(=O)c1c[nH]c2c([N+](=O)[O-])cc(OC)cc2c1=O | . | . | . | i | . | . | . | .
